The list is not random: actives were taken first. Their share in the collection is about 0.94%.
MazEF act: increases E. coli MazEF RNase cleavage of RNA; hit rate 0.32% among 350,000; AID 504720; activation, % at 20 µM; FAM/BHQ RNA-DNA oligo cleavage fluorescence, 5 h; in the data active = activation above about 50%
Target sequence (P0AE70 whole entry, looked up): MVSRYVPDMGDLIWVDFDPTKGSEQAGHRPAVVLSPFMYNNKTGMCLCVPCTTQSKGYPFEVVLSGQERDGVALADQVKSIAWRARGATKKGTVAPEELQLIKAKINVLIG
BH1578 lux ind: quorum light induction in luxS cqsA deficient V. cholerae. hit rate 0.16% among 350,000. V. cholerae BH1578 lux reporter, luminescence, 6 h. AID 588436. activation, % at 18.7 µM; in the data active = activation mostly above about 9.7%, no sharp cut-off
PriA SSB inh: blocks PriA binding to SSB C-terminal tail. AlphaScreen SSBct-PriA binding, biotinylated peptide. inhibition, % at 33 µM. AID 1272365. hit rate 0.6% among 430,000; in the data active = inhibition mostly above about 37%, no sharp cut-off; inactive = mostly below about 20%;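 also: plate controls were negative control peptide for no effect and reference peptide for full effect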
Mtb hypoxia rep: reduces hypoxia-regulated biosensor signal in M. tuberculosis. fluorescence inhibition, % (no concentration beside the values). M. tuberculosis hypoxia-regulated fluorescent reporter, fluorescence. hit rate 0.1% among 300,000. AID 1159583; in the data active = fluorescence inhibition mostly above about 23%, no sharp cut-off; inactive = mostly below about 17%
* marks the source's active call; other numbers are inactive results; i = inactive; x = not tested or not shown; + = active, no number; ! = repeats disagree.

SMILES | MazEF act | BH1578 lux ind | PriA SSB inh | Mtb hypoxia rep
O=C(O)CCc1ccc(O)c2ncccc12 | x | x | 114* | x
O=C(NCCCN1CCOCC1)C(=O)c1c[nH]c2ccccc12 | 2 | -3 | -3 | -3
CC(=NCCCN(C)C)C1=C(O)c2ccccc2C1=O | -2 | 17* | -2 | 9
CCOC(=O)N1CCC(NC(=O)[C@@H]2CSCCC(=O)N2)CC1 | x | x | -5 | x
O=C(COc1ccccc1Cl)Nc1nnc(S(=O)(=O)N2CCCCCC2)s1 | 2 | 0 | 100* | 4
COc1ccc(CCN2C(=O)C3N=NN(c4ccccc4)C3C2=O)cc1OC (stereo not drawn) | x | x | -6 | x
CCOc1ccc(C2=Nn3c(nnc3-c3ccc(OC)cc3)SC2)cc1 | 11 | -7 | -12 | 4
O=c1cc(O)nc(-c2ccccn2)[nH]1 | x | x | 45 | x
O=C(c1c(F)cccc1Cl)N1CCN(CC(F)(F)F)CC1 | x | x | 19 | x
COc1ccc(C2=CSC(/N=C/c3ccc(F)cc3)=NN2)cc1 | 1 | 1 | x | x
COc1cccc(NC(=O)CSc2cccc3cccnc23)c1 | x | x | 21 | x
COc1ccc(/C=N/NC(=S)Nc2ccccc2[N+](=O)[O-])cc1O | 7 | 0 | x | x
O=C(CSc1ccc(-c2ccccn2)nn1)Nc1cccc(Cl)c1 | x | x | 43 | x
CC(C)S(=O)(=O)c1ccc(C(=O)Nc2cccc(-c3nc4ccccc4s3)c2)cc1 | x | x | 5 | x
COCCN1C(=O)C(=O)C(=C(O)c2ccc(S(=O)(=O)N3CCOCC3)cc2)C1c1ccc(O)c(OC)c1 (stereo not drawn) | x | x | 5 | x
Cn1cc(/C=C/c2cc[n+](C)cc2)c2cc(F)ccc21 | i | 0 | -21 | 22
CC(OC(=O)COc1ccc(Nc2ccccc2)cc1)C(=O)N(C)c1ccccc1 (stereo not drawn) | -2 | i | 40* | 7
O=C(O)C1CCN(c2cc(-n3cncn3)ncn2)CC1 | x | x | 1 | x
O=C(c1cc2cc(F)ccc2s1)N1C2CCC1CC(S(=O)(=O)c1ccccc1)C2 (stereo not drawn) | x | x | 77* | x
O=C(CSc1nnc(NC(=O)c2c(F)cccc2F)s1)Nc1ccc(F)cc1 | 179* | 0 | -8 | 14
COc1ccc(C(=O)Nc2nnc(S(=O)(=O)N3CCCCCC3)s2)cc1OC | -7 | 0 | 82* | 1
CC(=O)C(Sc1nc(N(C)C)nc(N(C)C)n1)C(=O)Nc1ccccc1 (stereo not drawn) | -2 | i | -13 | 7
Cc1ccc(/C=C/S(=O)(=O)N2CCN(c3c(C)nn(C4CCS(=O)(=O)C4)c3C)CC2)cc1 (stereo not drawn) | x | x | -9 | x
Cc1ccc(C=Nn2c(-c3ccccn3)n[nH]c2=S)o1 | x | x | 72* | -1
O=[N+]([O-])c1cccc(-c2nc(-c3cccs3)c(-c3cccs3)[nH]2)c1 | 111* | x | -17 | -6
SMILES | MazEF act | BH1578 lux ind | PriA SSB inh | Mtb hypoxia rep
O=C(Nc1cc(N2CCCCC2)ncn1)Nc1ccc(F)cc1F | x | x | -8 | x
CC1CCC(C(=O)NC2CCN(C(=O)c3cc(-c4ccccc4)n[nH]3)CC2)CC1 (stereo not drawn) | x | x | -27 | x
COCCNS(=O)(=O)c1ccc(-c2ccc(C)cc2)cc1 | 8 | i | -17 | 77*
O=[N+]([O-])c1ccc(N2CCCCC2)cc1N1CCOCC1 | 0 | -2 | 27 | 12
COc1ccc(Cc2nnc(SCC(=O)N3CCCCC3)o2)cc1 | -20 | 0 | 53* | 2
Cc1ccccc1C(=O)N=c1ccn(-c2nc3ccccc3nc2NS(=O)(=O)c2ccc(F)cc2)cc1 | -5 | i | 6 | 13
CC(=O)Nc1sc2c(c1C#N)CCC(C)C2 (stereo not drawn) | 4 | -1 | -20 | 13
CCCN1CCCc2cc(CCNC(=O)c3cccc(OC)c3)ccc21 | x | x | 61* | x
CC(=NN1CCN(Cc2ccccc2Cl)CC1)c1ccc([N+](=O)[O-])cc1 | x | x | 38* | x
CSc1ncccc1C(=O)N1CCC(Oc2cc(C)oc(=O)c2)C1 (stereo not drawn) | x | x | -25 | x
CCN(CC)c1ccc(NC(=S)NC(=O)C2CCC2)cc1 | -2 | -1 | 55* | 15
Cn1c(=O)c(C(=O)NCc2ccccc2Cl)c(O)c2ccccc21 | 54* | i | -7 | 8
C1=C(c2sc3ccccc3c2-c2ccc(OCCN3CCOCC3)cc2)CCCC1 | 1 | i | 41* | x
COc1ccc(NC(=O)COC(=O)CC23CC4CC(CC(C4)C2)C3)c([N+](=O)[O-])c1 | -9 | 0 | 66* | 6
COc1ccc2cc(C(=O)N3CCCC(Oc4nccnc4C#N)C3)[nH]c2c1 (stereo not drawn) | x | x | -3 | x
COc1cccc(-c2ccc(=O)n(CCCC(=O)NCc3ccccc3Cl)n2)c1 | x | x | 39* | x
OCc1ccc(O)c2ncccc12 | 6 | x | 80* | 6
CCN1CCN(Cc2ccc(O)c3ncccc23)CC1 | x | x | 123* | x
CCCc1cc(Nc2ccccc2)n2ncnc2n1 | 5 | 1 | -19 | -5
Oc1[nH]c2ccccc2c1N=Nc1ccccc1F | + | 0 | -10 | 11
Nc1ccc(/C=C/c2ccccc2)cc1 | x | x | 40* | x
O=[N+]([O-])c1cc(C(F)(F)F)cc([N+](=O)[O-])c1Sc1cccc2cccnc12 | x | x | 56* | x
CC(=O)c1cccc(NC(=O)NC2CCCCC2)c1 | -5 | 0 | -16 | -2
Oc1ccc(CN2CCCCC2)c2cccnc12 | 2 | 0 | 99* | 13
O=C(Nc1ccc2c(c1)C(=O)NC2=O)c1ccc(Cc2ccccc2)cc1 | x | x | -9 | x
SMILES | MazEF act | BH1578 lux ind | PriA SSB inh | Mtb hypoxia rep
Cc1ccc(S(=O)(=O)c2nc(NC[C@H]3CCCO3)sc2Cl)cc1 | x | x | -13 | x
Cc1ccc(C)c(C(O)=C2C(=O)C(=O)N(Cc3cccnc3)C2c2cccnc2)c1 (stereo not drawn) | x | x | -4 | x
O=Cc1ccc(Sc2ncccn2)o1 | 5 | 0 | 0 | 13
Nc1ccccc1Nc1ccccc1 | 4 | 0 | 64* | x
O=C(NC(=S)NNC(=O)c1ccccc1I)c1cccnc1 | x | x | 51 | x
O=[N+]([O-])c1ccc(N/N=C/c2ccccc2)c(F)c1 | 234* | -1 | x | x
COCCCn1c(=C(C#N)C(=O)NCCOC)s/c(=C/c2ccccc2OC(F)F)c1=O | x | x | -3 | x
COc1c(C)cc(S(=O)(=O)Nc2ccc(-n3c(C)nc4ccccc4c3=O)cc2)c(C)c1C | x | x | 5 | x
COc1ccc(C(=O)NC(=S)NNC(=O)c2cnccn2)cc1 | 6 | 0 | 22 | 19
C[C@H](CO)N1C[C@H](C)[C@H](CN(C)S(C)(=O)=O)OCc2cnnn2CCCC1=O | 68* | -1 | x | x
Cc1ccc(O)c(C2=Nc3ccccc3N=C(c3ccco3)C2)c1 | 82* | i | -11 | 15
Cn1c2c(c(=O)n(C)c1=O)C(C(F)(F)F)(C(F)(F)F)N=C(c1ccccc1Cl)N2 | -5 | -2 | 2 | 2
CC[n+]1c(/C=C/C=C/N(C(C)=O)c2ccccc2)sc2cc(OC)ccc21 | 506* | x | 22 | -49
O=C(O)Cc1ccc(O)c2ncccc12 | x | x | 87* | x
CCCN1CCCc2cc(CCNC(=O)c3ccccc3OC)ccc21 | x | x | 73* | x
O=C(NC[C@H]1CCCN1c1nc2ccccc2o1)c1ccc(-n2cccc2)cc1 | x | x | 29* | x
COCCCn1c(=O)/c(=C\c2ccccc2OC(F)F)s/c1=C(/C#N)C(=O)NCCOC | 83* | 0 | x | x
